Screening data from PubChem BioAssay.
This is a sample that favours compounds with a hit; in the whole collection about 2.9% have one here.
PLCg1 inh = PLC-gamma1 enzyme inhibitors, primary screen, biochemical, fluorescence, purified enzyme; 1-phosphatidylinositol 4,5-bisphosphate phosphodiesterase gamma-1 (Homo sapiens), P19174; fluorogenic substrate; inhibition, % at 12.2 µM; 0.84% of 370,000 active; AID 720700, 2013
ADAM10 inh = human ADAM10 inhibitors, primary screen, biochemical, QFRET, HTS; Disintegrin and metalloproteinase domain-containing protein 10 (Homo sapiens), O14672; recombinant ADAM10, EDANS/DABCYL FRET peptide cleavage, 3 h; inhibition, % at 7 µM; 0.62% of 370,000 active; AID 720582, 2013;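 active means inhibition above a per-campaign cutoff equal to the mean of compounds falling between control-based bounds plus 3 SD, cut at about 20% in these data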
ADAM17 inh = ADAM17 inhibitors, primary screen, biochemical, QFRET; Disintegrin and metalloproteinase domain-containing protein 17 (Homo sapiens), P78536; inhibition, % at 6.95 µM; 0.83% of 370,000 active; AID 720648, 2013; recombinant ADAM17, EDANS/DABCYL FRET peptide cleavage;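 active means inhibition above the mean of compounds lying between control limits plus 3 SD, set per campaign, cut at about 8.5% in these data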
Target sequence (P78536 215-824 limits assumed): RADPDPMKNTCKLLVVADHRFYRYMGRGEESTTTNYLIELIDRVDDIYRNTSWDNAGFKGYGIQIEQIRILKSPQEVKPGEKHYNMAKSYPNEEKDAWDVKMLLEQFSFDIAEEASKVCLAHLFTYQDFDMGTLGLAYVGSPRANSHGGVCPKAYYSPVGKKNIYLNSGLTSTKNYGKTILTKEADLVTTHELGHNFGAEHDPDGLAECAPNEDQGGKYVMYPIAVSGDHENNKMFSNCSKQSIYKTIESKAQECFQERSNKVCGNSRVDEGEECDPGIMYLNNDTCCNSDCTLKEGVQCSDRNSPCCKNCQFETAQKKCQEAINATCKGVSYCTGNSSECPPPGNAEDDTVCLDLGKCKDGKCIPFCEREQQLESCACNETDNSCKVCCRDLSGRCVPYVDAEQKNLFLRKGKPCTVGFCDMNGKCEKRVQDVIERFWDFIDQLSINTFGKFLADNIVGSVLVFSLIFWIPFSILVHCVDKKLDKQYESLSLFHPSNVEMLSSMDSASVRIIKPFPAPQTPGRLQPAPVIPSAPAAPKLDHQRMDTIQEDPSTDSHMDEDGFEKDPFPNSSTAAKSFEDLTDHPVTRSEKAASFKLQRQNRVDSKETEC
PLC-beta3 inh = human PLC-beta3 inhibitors, primary screen, biochemical, fluorescence; 1-phosphatidylinositol 4,5-bisphosphate phosphodiesterase beta-3 (Homo sapiens), Q01970; Purified PLC-beta3, fluorogenic substrate; inhibition, % at 12.2 µM; 0.18% of 370,000 active; in the data active means inhibition above about 11%
proKLK7 act = proKLK7 zymogen activators, primary screen, biochemical, fluorescence intensity | Kallikrein-7 (Homo sapiens), P49862 | purified proKLK7, EDANS-DABCYL substrate fluorescence; 100% is mature enzyme control, 0% vehicle | activation, % at 7 µM | 0.9% of 370,000 active;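 active means activation above the mean of all tested compounds plus 3 SD, computed per campaign excluding outliers beyond control limits, cut at about 13% in these data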
PLCg1 ctr = PLC-gamma1 enzyme inhibitors, counter-screen for PLC-beta3 inhibitor project, biochemical, fluorescence | inhibition, % at 12.3 µM | AID 743258, 2014 | shares compounds with PLCg1 inh | purified PLC-gamma1, fluorogenic substrate | 3.1% of 3,300 active
PLCb3 confirm = PLC-beta3 inhibitor confirmation, biochemical, fluorescence, purified enzyme. shares compounds with PLCg1 inh. fluorogenic substrate fluorescence. inhibition, % at 12.3 µM. 1% of 3,300 active; in the data active means inhibition above about 11%
Each line names hits and unclear results; the compound was inactive in the other large screens (follow-up assays come after a bar, where shown). Unless noted, no stated cut-off is given here; in the data, active means inhibition above about 9.5%; inactive means the rest.

CCn1cc(C(=O)O)c(=O)c2ccc(C)nc21	PLCg1 inh 10 | PLCg1 ctr inactive | PLCb3 confirm inactive
COc1ccc(S(=O)(=O)N2CCC(C(=O)N[C@H](C(=O)NCc3ccccc3)C(C)C)CC2)cc1	none
COc1ccc(CNC(=O)CCn2c(C)csc2=O)cc1	PLCg1 inh 11 | PLCg1 ctr inactive | PLCb3 confirm inactive
Cc1ccc(C2=N/C(=C\N(C)C)C(=O)O2)cc1	PLCg1 inh 9.6 | PLCg1 ctr inactive | PLCb3 confirm inactive
CC12CCC(=O)N1C(C(=O)Nc1cccc(S(=O)(=O)N3CCCCCC3)c1)CS2 (stereo not drawn)	PLCg1 inh 10 | PLCg1 ctr inactive | PLCb3 confirm inactive
CC(C)CC(N)c1csc(NC(=O)NCCc2ccccc2)n1 (stereo not drawn)	none
COc1cc2cnc(C3=CCCCC3)cc2cc1OC	none
COc1ccc(-c2c[n+](CC(=O)OC3CC(C)CCC3C(C)C)c3n2CCC3)cc1 (stereo not drawn)	none
O=C(NCc1cccc(C(F)(F)F)c1)C1CC2Cn3c(nc4ccccc43)C2N1Cc1ccccc1 (stereo not drawn)	PLC-beta3 inh 12 | PLCg1 ctr inactive | PLCb3 confirm inactive
CC(C)(C)c1ccc(OCC(=O)NCc2ccco2)cc1	none
COc1ccc(C(C)=O)c(OCC(=O)NCCC2=CCCCC2)c1	none
Cc1cccc(OCC(=O)N2CCC3(CC2)CC(=O)c2ccccc2O3)c1	none
COc1ccc(/C=N/Nc2ccc(C(F)(F)F)cc2[N+](=O)[O-])cc1O	PLCg1 inh 10.6 | PLCg1 ctr inactive | PLCb3 confirm inactive
Nn1cnnc1N/N=C/c1ccc(Cl)c([N+](=O)[O-])c1	PLCg1 inh 12 | PLCg1 ctr inactive | PLCb3 confirm inactive
CN(C(=O)COC(=O)C1CCN(S(=O)(=O)c2ccc(Cl)cc2)CC1)C1CCS(=O)(=O)C1 (stereo not drawn)	none
Cc1ccc(NC(=O)CCC(=O)OCC(=O)c2ccc(Oc3ccc([N+](=O)[O-])cc3)cc2)cc1C	PLCg1 inh 11 | PLCg1 ctr inactive | PLCb3 confirm inactive
O=[N+]([O-])c1ncn(Cc2ccccc2Cl)n1	PLC-beta3 inh 13 | PLCg1 ctr inactive | PLCb3 confirm inactive
c1ccc(Cn2ncc3ccccc32)cc1	PLCg1 inh 15 | PLCg1 ctr inactive | PLCb3 confirm inactive
CCc1nc(N2CCOCC2)c(C#N)c2c1CCCC2	none
COc1ccc(C(=O)C2CCCN(C(=O)CSC)C2)cc1OC (stereo not drawn)	PLCg1 inh 14.0 | PLCg1 ctr inactive | PLCb3 confirm inactive
N#CCCn1nc(-c2ccccc2)cc1Nc1ccccc1NC(=O)C(F)(F)F	none
O=C(NCCC1=CCCCC1)C(=O)NCC(c1ccco1)N1CCN(c2ccccc2)CC1 (stereo not drawn)	PLCg1 inh 13 | PLCg1 ctr inactive | PLCb3 confirm inactive
NS(=O)(=O)c1cccc(NC(=O)c2cc3ccccc3o2)c1	PLCg1 inh 11 | PLCg1 ctr inactive | PLCb3 confirm inactive
CC1(C)CC(C2N3CC4(C)CN2CC(C)(C3)C4=O)CCO1 (stereo not drawn)	PLCg1 inh 13 | PLCg1 ctr inactive | PLCb3 confirm inactive
Cc1ccc(NC(=O)c2cc(NC(=O)c3ccccc3C(=O)O)ccc2N2CCCCC2)cc1	none
N#Cc1ccc(CSc2nnc(-c3ccncc3)n2CCc2ccccc2)cc1	none
CCNS(=O)(=O)c1ccc(Br)c(C(=O)OC(C)C(=O)NCC2CCCCC2)c1 (stereo not drawn)	none
Cc1ccc(NC(=O)Cc2c(F)cccc2Cl)cc1S(=O)(=O)N1CCOCC1	none
O=C(c1cccs1)N1CCN(C(=O)c2cn(-c3ccccc3)nc2-c2ccccc2)CC1	PLC-beta3 inh 12 | PLCg1 ctr inactive | PLCb3 confirm inactive
CN(CCCOC(=O)c1occ2ccccc12)C1CN(Cc2cn(Cc3ccccc3Cl)nn2)S(=O)(=O)C1 (stereo not drawn)	none
COc1ccc([C@H]2N[C@]3(CCCN(CC4CCCCC4)C3=O)[C@H]3C(=O)N(Cc4ccccc4)C(=O)[C@@H]23)cc1	none
O=c1cc2c(=O)oc3cc(O)c(O)oc3c2c(O)c1O	PLCg1 inh 33 | PLCg1 ctr inactive | PLCb3 confirm inactive
COc1ccc(CCNC(=O)Nc2ccc3c(c2)c(=O)n(C)n3Cc2ccc(Cl)cc2)cc1OC	none
O=S(=O)(c1ccccc1)c1cnn(-c2ccccc2)c1-c1ccc(Cl)cc1	PLC-beta3 inh 20 | PLCg1 ctr inactive | PLCb3 confirm 17
Clc1cc(Cl)c2nc(N3CCCCC3)sc2c1	PLCg1 inh 9.9 | PLCg1 ctr inactive | PLCb3 confirm inactive
CCOC(=O)c1c(C)[nH]c(C(=O)CN2C(=O)NC3(CCCC3)C2=O)c1C	PLCg1 inh 13 | PLCg1 ctr inactive | PLCb3 confirm inactive
O=C(NCCc1ccccc1)C1CCN(S(=O)(=O)c2cccs2)CC1	PLCg1 inh 9.8 | PLCg1 ctr inactive | PLCb3 confirm inactive
COC(=O)[C@]12C[C@H](CC(=O)NCCCCc3ccccc3)C(=O)N(Cc3ccc(Cl)cc3Cl)C1=C[C@H](COCc1ccccc1)O[C@@H]2C	none
O=C(NCCc1ccc(O)c(Br)c1)c1ccc(Br)o1	none
COC(=O)[C@]12C[C@H](CC(=O)N3CCN(C(=O)C4CC4)CC3)C(=O)N(Cc3ccccc3)C1=C[C@H](COCc1ccccc1)O[C@@H]2C	none
COc1ccc(N2CCN(C(=O)CCC(=O)N3CCOc4ccc(C)cc43)CC2)cc1	none
Cc1nc2c3cc(F)ccc3n(CCN3CCCCC3)c2s1	PLCg1 inh 9.7 | PLCg1 ctr inactive | PLCb3 confirm inactive
COc1ccc(NC(=O)CSc2nnc(C)n2C2CC2)cc1S(=O)(=O)N1CCOCC1	PLCg1 inh 9.8 | PLCg1 ctr inactive | PLCb3 confirm inactive
CCc1noc(C)c1C(=O)N1CCCC(N2CCN(c3cccc(Cl)c3)CC2)C1 (stereo not drawn)	none
CCN(C(=O)C1CCCN1S(=O)(=O)c1cccc2nsnc12)c1ccccc1 (stereo not drawn)	none
O=C(NC1CCCCN(Cc2cccc(Cl)c2)C1=O)c1cccc([N+](=O)[O-])c1 (stereo not drawn)	none
Cc1ccc(OCc2nnc(SCC(=O)c3ccc4ccccc4c3)n2-c2ccc(Cl)cc2)cc1	none
CCCCCCCCN1C(=O)[C@@H](CC(=O)N2CCOCC2)C[C@@]2(C(=O)OC)C1=C[C@H](C1CCCC1)O[C@@H]2C	none
CCOC(=O)c1cc2c(nc1N)CC(C)(C)OC2	none
COc1cc(S(=O)(=O)Nc2ccc(C)cc2)ccc1NC(=O)c1ccncc1	PLCg1 inh 12 | PLCg1 ctr inactive | PLCb3 confirm inactive
CNc1ncnc2c1ncn2[C@H]1CN(Cc2ccc3c(c2)OCO3)C[C@@H](CO)O1	none
